Compound activity (PubChem)
In the library only some 17% were active in any assay of this set; here they are far more common.
HepG2 viability = counter-screen for TGF-b inhibitors: cytotoxicity in HepG2 cells; Potency, µM (top dose mostly 46.1 µM), for the others: at the top dose activity change, negative = cytotoxicity, usual class: cytotoxic; actives 0.76% (n = 410,000); HepG2 CAGA-GFP viability, ATP luminescence, 18 h
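HepG2 CAGA-GFP cells (1000/well, DMEM with 1% FBS) received compound, then TGF-beta at 500 pg/mL final, and were incubated 18 hours at 37 degrees C. Viability was read by CellTiter-Glo luminescence. Media-only wells were set as complete cell-killing and DMSO as no toxicity.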
TDP1 cell noCPT = qHTS for Inhibitors of human tyrosyl-DNA phosphodiesterase 1 (TDP1): qHTS in cells in absence of CPT; AID 686978, 2013; DT40 Tdp1-/- hTDP1 cells, no CPT, ATP luminescence, 48 h; actives 15% (n = 420,000); Potency, µM (titrated, usually from 46.2 µM), inactives show top-dose activity change, negative = growth inhibition, actives largely listed as inhibitors; note: % is set by controls: 0 for no effect and ±100 for the full control effect; nearly all actives have a fitted effect of over 55% in size
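Camptothecin absent (DMSO only). Human TDP1-complemented DT40 knockout cells, 400 cells/well, 37 °C for minimum 48 hr; ATP measured via CellTiter-Glo, 30 min dark incubation, luminescence.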
TDP1 cell CPT = growth inhibition of DT40 Tdp1-/-;hTDP1 cells with camptothecin (screen for TDP1 inhibitors) | Potency, µM (highest dose often 46.2 µM), for inactives: at the top dose activity change, negative = growth inhibition, most hits filed as inhibitors | chicken DT40 Tdp1-/-;hTDP1 cells + 20 nM CPT, ATP luminescence, 48 h | actives 12% (n = 420,000); note: % is set by controls: 0 for no effect and ±100 for the full control effect; nearly all actives have a fitted effect of over 55% in size
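Chicken DT40 Tdp1-/- cells complemented with human TDP1, 400 cells/well, exposed to compounds plus 20 nM camptothecin for at least 48 h at 37 C; viability read as ATP content by CellTiter-Glo luminescence.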
HT1080 IDH1KD tx = toxicity to HT-1080 IDH1 knockdown cells (counter line); HT-1080 IDH1 knockdown viability, ATP luminescence, 48 h; Potency, µM (top dose mostly 46.1 µM), for inactives: top-dose activity, negative = toxicity, actives largely listed as cytotoxic; actives 2% (n = 360,000);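 note: 0% = DMSO wells and -100% = cell-free medium wells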
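Assay cells: HT-1080 with IDH1 knockdown, 750 per well, RPMI/5% FBS. Exposure: 48 h at 37 °C following 2 h pre-incubation. Read: CellTiter-Glo luminescence; fitted concentration-response, curve class assigned.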
HT1080-NT tox = kills 2HG-producing HT-1080-NT fibrosarcoma cells | actives 1.6% (n = 360,000) | HT-1080-NT fibrosarcoma viability, CellTiter-Glo ATP luminescence, 48 h | Potency, µM (highest dose often 46.1 µM), for the others: top-dose activity, negative = less viability, most hits filed as cytotoxic;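 note: NT is the 2HG producing partner of a matched IDH1 knockdown line; 0% = DMSO-treated cells and -100% = media-only wells without cells; nearly all actives have a fitted effect of over 55% in size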
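Luminescent CellTiter-Glo readout after 48 hours of compound exposure at 37 degrees C defined viability of HT-1080-NT cells. Activity was normalized to DMSO wells and cell-free media wells; concentration-response curves were fitted and assigned curve classes.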
TGFb SMAD3 inh = TGF-b pathway inhibition | HepG2 CAGA-GFP TGF-b/SMAD3 reporter, GFP fluorescence, 18 h; TGF-beta stimulated, 500 pg/mL final | Potency, µM (doses to about 46.1 µM), for inactives: at the top dose activity, negative = inhibition, actives largely listed as inhibitors | actives 1.2% (n = 410,000) | AID 588855; note: % is set by controls: 0 for no effect and ±100 for the full control effect; nearly all actives have a fitted effect of over 65% in size
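TGF-beta reporter screen: HEPG2 CAGA-GFP, 1% FBS, 500 pg/mL TGF-beta final, 18 h; per-cell GFP summed per well; curves fitted and categorized by class.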
Active calls of the source: *; [ ] = dose if it differs, or a comment. Calls come from the whole dose curve; as a rule, active = well fitted curve in the direction sought with a large enough effect; inconclusive = small, poorly fitted or top-dose-only effect, or another doubt; inactive = no such curve, though single readings can be large; an effect the other way counts as inactive or inconclusive. Potency is the fitted concentration of half-maximal effect.

For c1ccc2oc(-c3ccn[nH]3)cc2c1 the results were HepG2 viability -20.9%, TDP1 cell noCPT 4.6%, TDP1 cell CPT 31.5%, HT1080 IDH1KD tx 5.0%, HT1080-NT tox 25.3% and TGFb SMAD3 inh -18.8%.
For COc1ccc(OCC(=O)N2CCCC(CO)(CCOc3ccccc3)C2)cc1 (stereo not drawn) the results were HepG2 viability -30.8%, TDP1 cell noCPT -1.8%, TDP1 cell CPT -12.5%, HT1080 IDH1KD tx -3.8%, HT1080-NT tox -0.1% and TGFb SMAD3 inh -3.9%.
Cn1c(=O)n(CCOc2ccccc2Cl)c2ccccc21 was read as HepG2 viability 7.0%, TDP1 cell noCPT 5.8µM*, TDP1 cell CPT -3.0%, HT1080 IDH1KD tx -19.5%, HT1080-NT tox -11.1% and TGFb SMAD3 inh 3.1%.
Screening Cc1nc(SCC(=O)c2cc(C)n(C3CC3)c2C)c2ccccc2n1 returned HepG2 viability -47.0%, TDP1 cell noCPT 7.31µM*, TDP1 cell CPT 8.2µM*, HT1080 IDH1KD tx 2.1%, HT1080-NT tox 5.1% and TGFb SMAD3 inh 1.6%.
Screening Cn1c(=O)c2c(nc(NCCOc3ccc(C(C)(C)C)cc3)n2C)n(C)c1=O returned HepG2 viability 1.3%, TDP1 cell noCPT 1.84µM*, TDP1 cell CPT 1.46µM*, HT1080 IDH1KD tx -5.5%, HT1080-NT tox 1.5% and TGFb SMAD3 inh inconclusive.
`COc1ccc(-c2nc(SCC(=O)Nc3ccc4c(c3)OCCO4)c(-c3ccc(C)cc3)[nH]2)cc1OC` gave HepG2 viability -10.9%, TDP1 cell noCPT 18.4µM*, TDP1 cell CPT inconclusive and TGFb SMAD3 inh -24.7%.
Cc1cc(C)n2c(NC3CCCCC3)c(CC(C)C)nc2n1 was read as TDP1 cell noCPT 18.4µM*, TDP1 cell CPT inconclusive, HT1080 IDH1KD tx 7.3% and HT1080-NT tox 20.5%.
For CCOC(=O)[C@]12CCCC=C1N(Cc1ccccc1)C(=O)[C@H](CC(=O)N1CCCCCC1)C2 the results were TDP1 cell noCPT inconclusive, TDP1 cell CPT inconclusive, HT1080 IDH1KD tx 9.4% and HT1080-NT tox 12.2%.
Screening COc1ccc(S(=O)(=O)Nc2cccc3c2O[C@H](CN(C)C(=O)Nc2ccccc2)[C@@H](C)CN([C@H](C)CO)C3=O)cc1 returned HepG2 viability 5.3%, TDP1 cell noCPT -23.3%, TDP1 cell CPT 2.7%, HT1080 IDH1KD tx 8.2%, HT1080-NT tox 2.6% and TGFb SMAD3 inh -5.1%.
For CCCc1n(CC)c2ccccc2[n+]1CC(O)COC1CCCCC1 (stereo not drawn) the results were HepG2 viability -1.1%, TDP1 cell noCPT 4.11µM*, TDP1 cell CPT 5.17µM*, HT1080 IDH1KD tx 1.6%, HT1080-NT tox -19.5% and TGFb SMAD3 inh 10.9%.
For CCCn1c(-c2ccc(C(=O)OC)cc2)nc2c1c(=O)[nH]c(=O)n2Cc1ccccc1 the results were HepG2 viability -2.7%, TDP1 cell noCPT -14.0%, TDP1 cell CPT 12.5%, HT1080 IDH1KD tx -2.4%, HT1080-NT tox 11.8% and TGFb SMAD3 inh -1.2%.
`CSc1cccc(NC(=O)CNC(=O)C2CCCCC2)c1` gave HepG2 viability 12.8%, TDP1 cell noCPT 9.6%, TDP1 cell CPT -24.6%, HT1080 IDH1KD tx -2.6%, HT1080-NT tox 4.2% and TGFb SMAD3 inh 12.9%.
Screening CCOC(=O)C1CCCN(C(=O)c2cc(Nc3ccc(OC)c(OC)c3)nc3ccccc23)C1 (stereo not drawn) returned HepG2 viability -19.7%, TDP1 cell noCPT 16.4µM*, TDP1 cell CPT inconclusive, HT1080 IDH1KD tx -11.9%, HT1080-NT tox 0.3% and TGFb SMAD3 inh -3.8%.
For CC(C)CC(=O)NC(NC(=O)CC(C)C)c1cccc([N+](=O)[O-])c1 the results were HepG2 viability -15.7%, TDP1 cell noCPT -4.4%, TDP1 cell CPT 18.2%, HT1080 IDH1KD tx -3.7%, HT1080-NT tox 7.2% and TGFb SMAD3 inh -9.7%.
`N#Cc1cccc(-c2nccc(NCc3ccccc3)n2)c1` gave TDP1 cell noCPT -28.6% and TDP1 cell CPT inconclusive.
Screening O=C(NC1CCCCC1)N1CCN(C(c2ccccc2)c2ccccc2)CC1 returned HepG2 viability -10.1%, TDP1 cell noCPT 16.4µM*, TDP1 cell CPT 10.3µM*, HT1080 IDH1KD tx -0.5%, HT1080-NT tox -6.7% and TGFb SMAD3 inh 1.2%.
Screening Cc1cccc(NC(=O)Nc2cc(C)cc(C)n2)c1 returned HepG2 viability 9.5%, TDP1 cell noCPT -33.2%, TDP1 cell CPT 12.1%, HT1080 IDH1KD tx 19.1%, HT1080-NT tox 7.6% and TGFb SMAD3 inh 0.8%.
For CN(C)CCN(C(=O)c1cc(Cl)sc1Cl)c1nc2ccc(F)cc2s1 the results were HepG2 viability 23.0%, TDP1 cell noCPT -19.8%, TDP1 cell CPT -10.1%, HT1080 IDH1KD tx -6.7%, HT1080-NT tox -0.8% and TGFb SMAD3 inh -10.3%.
COc1ccc(N2CCN(S(=O)(=O)c3c(C)nc4sc(C)cn4c3=O)CC2)cc1 was read as HepG2 viability 4.7%, TDP1 cell noCPT -12.9%, TDP1 cell CPT -8.7% and TGFb SMAD3 inh 17.7%.
`CCCCCCNC(=O)CCCCCNS(=O)(=O)c1ccc(Br)cc1` gave HepG2 viability -27.6%, TDP1 cell noCPT inconclusive, TDP1 cell CPT -22.7%, HT1080 IDH1KD tx -15.0%, HT1080-NT tox -23.4% and TGFb SMAD3 inh -13.0%.
For Cc1nc2ccccc2c(=O)n1/N=C/c1ccc(O)cc1O the results were HepG2 viability -21.7%, TDP1 cell noCPT -7.3%, TDP1 cell CPT -15.6%, HT1080 IDH1KD tx inconclusive, HT1080-NT tox -20.9% and TGFb SMAD3 inh 3.6%.
For Nc1ccn(C2OC(COC(=O)C34CC5CC(CC(C5)C3)C4)C(O)C2O)c(=O)n1 (stereo not drawn) the results were HepG2 viability 4.6%, TDP1 cell noCPT 0.366µM*, TDP1 cell CPT 0.0517µM*, HT1080 IDH1KD tx -18.9%, HT1080-NT tox -4.7% and TGFb SMAD3 inh 11.6%.
Screening O=C(N/N=C/c1cccc(O)c1)c1csc2ccccc12 returned HepG2 viability -24.7%, TDP1 cell noCPT 0.651µM*, TDP1 cell CPT inconclusive, HT1080 IDH1KD tx 1.4%[9.24 µM], HT1080-NT tox -1.8% and TGFb SMAD3 inh -7.7%.
O=C(Nc1cccnc1)c1ccc(COc2cc(Cl)ccc2Cl)o1 was read as HepG2 viability -5.2%, TDP1 cell noCPT 18.4µM*, TDP1 cell CPT inconclusive, HT1080 IDH1KD tx 23.1µM*, HT1080-NT tox inconclusive and TGFb SMAD3 inh inconclusive.
